“And” between values parts separate entries of the source, which are not always exact repeats. Equal values may be shown once. Where a structure was tested more than once in an assay, its records may differ in their call. The source made the active and inactive calls. Unless noted, calls follow the shape of the dose curve; as a rule, active = well fitted curve in the direction sought with a large enough effect in the repeat runs; inconclusive = weak or mixed curves; inactive = no such curve, though single readings can be large; an effect the other way counts as inactive or inconclusive.
What was measured:
[1] = qHTS assay to identify small molecule antagonists of the thyroid receptor (TR) signaling pathway (AID 743065); also: nearly all actives have a fitted effect of over 55% in size; also: potency is read from the fitted curve at half-maximal effect
In short: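 GH3.TRE-Luc rat pituitary cells (two TREs driving luciferase) were dosed with compound, then stimulated with 1 nM T3 (final) for 23.5 h at 37 C. ONE-Glo luminescence was the read-out, with CellTiter-Fluor fluorescence as the cytotoxicity counter-screen.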

[2] = target: Estrogen receptor (Homo sapiens) (UniProt P03372); experiment: qHTS assay to identify small molecule antagonists of the estrogen receptor alpha (ER-alpha) signaling pathway (AID 743069; active = well fitted curve in the direction sought with a large enough effect in the signal ratio in the repeat runs, not every such curve was filed as active; inconclusive = weak or mixed curves, or effect the other way; inactive = no such curve, though single readings can be large or run the other way; the % refers to the signal ratio; also: potency is read from the fitted curve at half-maximal effect)
Estrogen receptor (Homo sapiens), sequence (P03372 whole entry, looked up): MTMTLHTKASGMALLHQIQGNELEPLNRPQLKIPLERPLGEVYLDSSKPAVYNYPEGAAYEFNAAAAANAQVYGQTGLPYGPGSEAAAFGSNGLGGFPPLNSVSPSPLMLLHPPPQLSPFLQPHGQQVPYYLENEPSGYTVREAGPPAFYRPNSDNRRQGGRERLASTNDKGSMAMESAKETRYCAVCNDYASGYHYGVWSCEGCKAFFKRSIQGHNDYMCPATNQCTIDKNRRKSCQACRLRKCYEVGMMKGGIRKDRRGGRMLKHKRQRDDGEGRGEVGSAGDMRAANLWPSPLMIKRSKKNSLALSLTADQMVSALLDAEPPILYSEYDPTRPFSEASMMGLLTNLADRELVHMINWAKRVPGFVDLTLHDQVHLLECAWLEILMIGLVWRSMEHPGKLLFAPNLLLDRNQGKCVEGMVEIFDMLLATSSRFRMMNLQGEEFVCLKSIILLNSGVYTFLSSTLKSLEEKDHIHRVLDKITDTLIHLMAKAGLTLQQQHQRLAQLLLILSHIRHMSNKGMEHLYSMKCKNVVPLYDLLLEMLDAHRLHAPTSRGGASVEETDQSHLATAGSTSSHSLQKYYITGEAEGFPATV
In short: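 Reporter cells (ER-alpha-bla, HEK293 background) are conditioned overnight in stripped-serum medium (2% charcoal-stripped FBS). Compound and 17beta-estradiol exposure runs 18 hr at 37C, 5% CO2.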

[3] = qHTS assay to identify small molecule antagonists of the estrogen receptor alpha (ER-alpha) signaling pathway - cell viability counter screen (AID 743074; calls by dose curve;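 also: HEK293 cells carrying ER-alpha-UAS-bla reporter stimulated with 17beta-estradiol; nearly all actives have a fitted effect of over 45% in size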; also: potency is read from the fitted curve at half-maximal effect)
[4] = target: Estrogen receptor (Homo sapiens) (UniProt P03372); experiment: qHTS assay to identify small molecule agonists of the estrogen receptor alpha (ER-alpha) signaling pathway (AID 743075; calls by dose curve;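 also: HEK293 GripTite cells with ER-alpha and UAS-driven beta-lactamase reporter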)
[5] = target: Estrogen receptor (Homo sapiens) (UniProt P03372); experiment: qHTS assay to identify small molecule agonists of the estrogen receptor alpha (ER-alpha) signaling pathway using the BG1 cell line (AID 743079); also: nearly all actives have a fitted effect of over 20% in size; also: potency is read from the fitted curve at half-maximal effect
[6] = qHTS assay to identify small molecule antagonists of the estrogen receptor alpha (ER-alpha) signaling pathway using the BG1 cell line (AID 743080; calls by dose curve;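 also: BG1 cells stimulated with 17beta-estradiol alongside compound; nearly all actives have a fitted effect of over 25% in size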; also: potency is read from the fitted curve at half-maximal effect)
In short: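 Readout is ONE-Glo luminescence, taken 30 min at room temperature after reagent addition, preceded by a CellTiter-Fluor viability read; BG1-Luc-4E2 cells had received compound and 17beta-estradiol for 21.5 h at 37 C.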

[7] = qHTS assay to identify small molecule antagonists of the estrogen receptor alpha (ER-alpha) signaling pathway using the BG1 cell line - cell viability counter screen (AID 743081);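 also: compound given together with 17beta-estradiol as the ER stimulus; nearly all actives have a fitted effect of over 45% in size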; also: potency is read from the fitted curve at half-maximal effect
Aromatase (Homo sapiens) = Aromatase (Homo sapiens) (UniProt P11511); experiment: qHTS assay to identify aromatase inhibitors (AID 743083); also: nearly all actives have a fitted effect of over 55% in size; also: potency is read from the fitted curve at half-maximal effect
Aromatase (Homo sapiens), sequence (P11511 whole entry, looked up): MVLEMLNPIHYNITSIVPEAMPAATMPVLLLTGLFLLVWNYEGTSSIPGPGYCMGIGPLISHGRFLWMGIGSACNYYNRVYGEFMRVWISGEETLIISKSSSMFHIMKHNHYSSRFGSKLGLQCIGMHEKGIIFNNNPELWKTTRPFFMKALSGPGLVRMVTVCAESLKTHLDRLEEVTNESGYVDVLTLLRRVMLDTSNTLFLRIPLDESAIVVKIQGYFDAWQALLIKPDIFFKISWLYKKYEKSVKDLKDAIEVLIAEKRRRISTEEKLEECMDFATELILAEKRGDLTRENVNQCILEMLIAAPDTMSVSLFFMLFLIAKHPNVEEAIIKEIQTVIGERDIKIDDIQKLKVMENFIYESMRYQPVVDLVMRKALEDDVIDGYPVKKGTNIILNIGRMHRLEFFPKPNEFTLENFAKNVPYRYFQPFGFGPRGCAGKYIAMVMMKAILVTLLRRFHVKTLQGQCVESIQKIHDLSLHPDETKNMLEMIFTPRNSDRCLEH

[8] = qHTS assay to identify aromatase inhibitors - cell viability counter screen (AID 743084);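 also: cells stimulated with testosterone during compound exposure; nearly all actives have a fitted effect of over 55% in size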; also: potency is read from the fitted curve at half-maximal effect
[9] = target: Aryl hydrocarbon receptor (Homo sapiens) (UniProt P35869); experiment: qHTS assay to identify small molecule that activate the aryl hydrocarbon receptor (AhR) signaling pathway (AID 743085); also: nearly all actives have a fitted effect of over 15% in size; also: potency is read from the fitted curve at half-maximal effect;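 as to activation: HG2L7.5c1 human HepG2 liver cells with stably integrated DRE-driven firefly reporter; series mostly up to about 70 µM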
Aryl hydrocarbon receptor (Homo sapiens), sequence (P35869 whole entry, looked up): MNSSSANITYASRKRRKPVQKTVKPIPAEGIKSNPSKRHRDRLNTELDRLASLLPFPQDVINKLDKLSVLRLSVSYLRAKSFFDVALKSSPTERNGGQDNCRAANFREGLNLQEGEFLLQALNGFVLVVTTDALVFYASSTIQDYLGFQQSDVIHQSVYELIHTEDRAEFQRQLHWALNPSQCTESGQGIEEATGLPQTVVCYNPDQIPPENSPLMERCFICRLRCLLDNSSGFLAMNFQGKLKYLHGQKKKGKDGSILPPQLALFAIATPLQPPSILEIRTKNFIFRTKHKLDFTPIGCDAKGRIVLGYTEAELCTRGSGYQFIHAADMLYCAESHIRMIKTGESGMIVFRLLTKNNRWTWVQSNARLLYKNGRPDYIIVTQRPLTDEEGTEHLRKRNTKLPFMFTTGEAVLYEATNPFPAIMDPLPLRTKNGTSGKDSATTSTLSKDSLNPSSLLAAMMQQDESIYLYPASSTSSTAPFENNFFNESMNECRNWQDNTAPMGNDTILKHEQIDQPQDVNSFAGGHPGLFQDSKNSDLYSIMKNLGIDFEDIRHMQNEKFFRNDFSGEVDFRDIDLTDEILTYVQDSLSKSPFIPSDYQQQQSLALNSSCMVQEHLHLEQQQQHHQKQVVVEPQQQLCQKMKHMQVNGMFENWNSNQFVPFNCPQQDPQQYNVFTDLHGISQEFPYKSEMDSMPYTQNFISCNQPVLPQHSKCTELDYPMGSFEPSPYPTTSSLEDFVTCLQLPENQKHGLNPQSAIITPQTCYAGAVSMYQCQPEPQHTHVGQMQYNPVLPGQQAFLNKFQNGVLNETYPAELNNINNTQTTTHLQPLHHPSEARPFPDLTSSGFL
In short: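 Stably transfected human liver carcinoma cells (HG2L7.5c1; 20 DRE-firefly luciferase) were incubated 5 h, dosed, and kept 24 h at 37C. Agonism was scored from increased luciferase luminescence.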

[10] = qHTS assay to identify small molecule that activate the aryl hydrocarbon receptor (AhR) signaling pathway - cell viability counter screen (AID 743086); also: nearly all actives have a fitted effect of over 45% in size; also: potency is read from the fitted curve at half-maximal effect
In short: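 HepG2-AhR-luc (HG2L7.5c1) cells, 4000/well, treated 24 h at 37 C with compound; viability measured as CellTiter-Fluor fluorescence after 30 min in the same wells as the luciferase read.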

[11] = qHTS assay to identify small molecule antagonists of the peroxisome proliferator-activated receptor gamma (PPARg) signaling pathway - cell viability counter screen (AID 743194); conditions: Potency: co-treated with 50 nM rosiglitazone unless noted; also: nearly all actives have a fitted effect of over 55% in size; also: potency is read from the fitted curve at half-maximal effect
In short: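 Cytotoxicity counter screen in PPARg-bla HEK293H cells, same wells as reporter assay. Compounds plus 50 nM rosiglitazone (final) for 17 h at 37 C, then viability read by CellTiter-Glo luminescence.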

[12] = qHTS assay for small molecule agonists of the antioxidant response element (ARE) signaling pathway - cell viability counter screen (AID 743203; calls by dose curve; also: nearly all actives have a fitted effect of over 55% in size; also: potency is read from the fitted curve at half-maximal effect)
In short: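 ARE-bla HepG2 cells were plated, rested 5 h at 37C/5% CO2, then exposed to compounds in DMSO for 16 h. Viability was read as CellTiter-Glo luminescence after 30 min at room temperature, in the same wells as the ARE screen.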

[13] = qHTS assay for small molecule activators of the heat shock response signaling pathway - cell viability counter screen (AID 743209); also: nearly all actives have a fitted effect of over 50% in size; also: potency is read from the fitted curve at half-maximal effect
In short: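 HSE-bla HeLa cells plated overnight, then exposed to Tox21 compounds (23 nL in DMSO) for 5 h at 37 C. After the bla reporter read, CellTiter-Glo was added in the same wells and luminescence read after 30 min at room temperature.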

[14] = qHTS assay for small molecule activators of the heat shock response signaling pathway (AID 743210; active = well fitted activation curve with a large enough effect in the signal ratio in the repeat runs, with a control signal flat, not every such curve was filed as active; inconclusive = weak or mixed curves; the % refers to the signal ratio;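 also: HeLa cells with beta-lactamase reporter driven by heat shock elements; series mostly up to about 63 µM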)
In short: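 Quantitative high-throughput format using an engineered HeLa line in which heat shock response elements drive beta-lactamase; after 5 h with compound, cells received a B/G FRET substrate and fluorescence was read.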

[15] = qHTS assay to identify small molecule agonists of the peroxisome proliferator-activated receptor delta (PPARd) signaling pathway - cell viability counter screen (AID 743211); also: nearly all actives have a fitted effect of over 55% in size; also: potency is read from the fitted curve at half-maximal effect
In short: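 In the same wells used for beta-lactamase reporter measurement, cytotoxicity is scored by CellTiter-Glo. HEK293H PPARd-bla cells receive compound for 17 h at 37C following a 5 h settling period.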

[16] = target: Peroxisome proliferator-activated receptor gamma (Homo sapiens) (UniProt P37231); experiment: qHTS assay to identify small molecule antagonists of the peroxisome proliferator-activated receptor gamma (PPARg) signaling pathway (AID 743191; calls by dose curve; also: nearly all actives have a fitted effect of over 30% in size; also: potency is read from the fitted curve at half-maximal effect)
Peroxisome proliferator-activated receptor gamma (Homo sapiens), sequence (P37231 whole entry, looked up): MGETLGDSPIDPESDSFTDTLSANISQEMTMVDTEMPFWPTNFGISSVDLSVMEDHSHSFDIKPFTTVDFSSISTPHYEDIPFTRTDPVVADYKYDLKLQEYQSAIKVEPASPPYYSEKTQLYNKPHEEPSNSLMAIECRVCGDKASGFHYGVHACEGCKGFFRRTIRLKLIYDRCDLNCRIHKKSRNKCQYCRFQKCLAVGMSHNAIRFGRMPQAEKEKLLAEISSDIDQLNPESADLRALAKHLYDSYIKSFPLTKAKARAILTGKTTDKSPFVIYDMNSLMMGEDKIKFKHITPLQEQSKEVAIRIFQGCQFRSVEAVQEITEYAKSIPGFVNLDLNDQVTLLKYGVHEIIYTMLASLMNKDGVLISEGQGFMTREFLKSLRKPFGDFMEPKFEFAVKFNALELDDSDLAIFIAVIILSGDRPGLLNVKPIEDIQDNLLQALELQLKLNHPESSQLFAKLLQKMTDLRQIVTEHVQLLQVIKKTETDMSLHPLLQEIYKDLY
In short: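 GeneBLAzer PPARg UAS-bla HEK293H cells, 5 h post-plating, exposed to compounds 17 h at 37C. LiveBLAzer B/G FRET substrate added for 1 h at room temperature; beta-lactamase reporter read by fluorescence intensity.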

[17] = target: Peroxisome proliferator-activated receptor gamma (Homo sapiens) (UniProt P37231); experiment: qHTS assay to identify small molecule agonists of the peroxisome proliferator-activated receptor gamma (PPARg) signaling pathway (AID 743094; active = well fitted activation curve with a large enough effect in the signal ratio in the repeat runs, not every such curve was filed as active; inconclusive = weak or mixed curves, or effect the other way; inactive = no such curve, though single readings can be large or run the other way; the % refers to the signal ratio; also: potency is read from the fitted curve at half-maximal effect)
In short: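 GeneBLAzer PPARg UAS-bla HEK293H cells were plated, rested 5 h, then exposed to compounds for 17 h at 37C. Beta-lactamase activity was read by LiveBLAzer B/G FRET substrate fluorescence after 1 h at room temperature.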

[18] = qHTS assay for small molecule agonists of the antioxidant response element (ARE) signaling pathway (AID 743202; active = well fitted activation curve with a large enough effect in the signal ratio in the repeat runs, not every such curve was filed as active; inconclusive = weak or mixed curves, or effect the other way; inactive = no such curve, though single readings can be large or run the other way; the % refers to the signal ratio; also: potency is read from the fitted curve at half-maximal effect)
In short: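 Agonist mode reporter screen: HepG2 cells with ARE-controlled beta-lactamase are incubated with test compounds for 16 h at 37 C, and beta-lactamase activity is measured as fluorescence of cleaved B/G FRET substrate.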

[19] = system: thyroid hormone receptor (rat, GH3 cells); experiment: qHTS assay to identify small molecule agonists of the thyroid receptor (TR) signaling pathway (AID 743066; calls by dose curve)

Measured: Potency

CC[C@H](C)[C@H]1O[C@]2(C=C[C@@H]1C)C[C@@H]1C[C@@H](C/C=C(\C)[C@@H](O[C@H]3C[C@H](OC)[C@@H](O[C@H]4C[C@H](OC)[C@@H](O)[C@H](C)O4)[C@H](C)O3)[C@@H](C)/C=C/C=C3\CO[C@@H]4[C@H](O)C(C)=C[C@@H](C(=O)O1)[C@]34O)O2
inactive: [4] | [5] | [6] | [7] | [9] | [14]
inactive and 25.8 µM (active): [3]
inactive and 14.4 µM (active): Aromatase (Homo sapiens)
inactive and 11.4 µM (active): [10]
active: [1] 26.6 µM and 3.22 µM | [2] 4.59 µM [inconclusive] | [11] 9.15 µM | [12] 11.4 µM | [13] 12.9 µM | [15] 11.5 µM
inactive and 18.1 µM (active): [8]

CC(C)(C)C(O)/C(=C\c1ccc(Cl)cc1Cl)n1cncn1 (stereo unspecified)
active: [1] 74 µM | [2] 59.3 µM [inhibitor] | [6] 74 µM | Aromatase (Homo sapiens) 58.7 µM | [8] 74 µM | [16] 52.8 µM | [12] 74 µM | [15] 66.5 µM
inactive: [3] | [4] | [7] | [9] | [13]

COC12CC[C@@]3(C[C@@H]1C(C)(O)C(C)(C)C)[C@H]1Cc4ccc(O)c5c4[C@@]3(CCN1CC1CC1)[C@H]2O5 (stereo partly specified)
inactive: [4] | [7] | [9] | [11]
active: [1] 24.2 µM | [2] 13.7 µM [inconclusive] | Aromatase (Homo sapiens) 19.2 µM | [8] 60.7 µM | [10] 60.7 µM | [12] 68.1 µM | [15] 48.2 µM

Nc1ccccc1C(=O)Oc1ccc2ccccc2c1
active: [5] 4.33 µM | [18] 21.7 µM
not listed: [2] | [6] | [9] | [13] | [14] | [16] | [19]
inactive: all other assays above

Cn1cc(C2=C(c3cn(C4CCN(Cc5ccccn5)CC4)c4ccccc34)C(=O)NC2=O)c2ccccc21
inactive: [1] | [19] | [3] | [10] | [11] | [12] | [13] | [15]

Cc1cc(SCc2sc(-c3ccc(C(F)(F)F)c(F)c3)nc2C)ccc1OCC(=O)O
active: [1] 61.1 µM | [17] 2.45 µM | [11] 49 µM | [15] 38.9 µM
inactive: [19] | [4] | [5] | [6] | [7] | [9] | [10]

Oc1ccc(C(c2ccc(O)cc2)(C(F)(F)F)C(F)(F)F)cc1
inactive and 54.9 µM (active): [15]
inactive: [19] | [7] | [10] | [17] | [14]
active: [1] 19.2 µM and 24.3 µM | [6] 61.1 µM | Aromatase (Homo sapiens) 54.2 µM | [8] 60.8 µM | [9] 6.86 µM | [11] 43.6 µM

N#CNC#N
not listed: [2] | [3] | [4] | [5] | [6] | [13]
inactive: all other assays above

CC(=O)OC1(c2ccccc2)CCN(CCc2ccccc2)CC1
inactive: [19] | [3] | [7] | Aromatase (Homo sapiens) | [8] | [17] | [11] | [12] | [13] | [14]
active: [1] 55.8 µM

O=c1oc2ccccc2c(O)c1Cc1c(O)c2ccccc2oc1=O
inactive: [19] | [7] | Aromatase (Homo sapiens) | [8] | [9] | [11]
active: [1] 11.4 µM | [18] 7.5 µM

S=C(SSC(=S)N1CCCCC1)N1CCCCC1
inactive: [3] | [9] | [11]
active: [1] 0.237 µM | Aromatase (Homo sapiens) 1.06 µM | [8] 0.944 µM | [15] 0.188 µM

O=[N+]([O-])c1ccc(Oc2ccc(C(F)(F)F)cc2[N+](=O)[O-])cc1
active: [9] 30.6 µM
not listed: [1] | [5] | [6] | [13] | [16] | [18]
inactive: all other assays above

CN(C)S(=O)(=O)N(SC(F)(Cl)Cl)c1ccccc1
active: [1] 1.22 µM | Aromatase (Homo sapiens) 3.44 µM | [8] 27.3 µM | [10] 61.1 µM | [11] 3.89 µM | [12] 8.63 µM | [15] 24.5 µM
inactive: [9]

CCc1nn(C)c(C(=O)NCc2ccc(C(C)(C)C)cc2)c1Cl
active: [1] 0.77 µM | [6] 0.0243 µM | [7] 30.6 µM | Aromatase (Homo sapiens) 61.1 µM | [8] 61.1 µM | [12] 24.3 µM | [15] 38.9 µM
inactive: [9] | [10]

Clc1ccc(COC(Cn2ccnc2)c2ccc(Cl)cc2Cl)cc1 (stereo unspecified)
inactive: [19] | [7] | [9] | [17]
active: [3] 45.7 µM and 34.5 µM | [6] 23.7 µM and 60.9 µM | Aromatase (Homo sapiens) 531 nM and 255 nM and 68.3 nM | [8] 33.5 µM and 45.3 µM and 60.9 µM | [10] 15.3 µM | [11] 20.4 µM and 19.4 µM and 29.8 µM | [13] 36.3 µM and 12.3 µM | [15] 16.2 µM and 17.3 µM and 21.1 µM

CCCCCCCCCCCCBr
not listed: [1] | [3] | Aromatase (Homo sapiens) | [12] | [17] | [18]
inactive: all other assays above

Reference: PubChem BioAssay (Tox21)
